HTT prom inh: Primary qHTS for Identification of Small Molecule Inhibitors of Huntingtin Promoter Activity. Potency, µM (doses to about 57.5 µM), for the others: at the highest dose activity change, negative = inhibition, most hits filed as inhibitors. actives 0.93% (n = 48,000). HEK293 HTT promoter firefly luciferase reporter, 24 h. AID 1508623, 2021; note: nearly all actives have a fitted effect of over 50% in size
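Firefly luciferase readout (Dual-Glo, 10 min RT) after 24 h, 37 °C compound exposure (final up to 57.5 uM) of HEK293 reporter cells cultured 24 h beforehand; PTC124 at 50 uM final as control inhibitor; activity scaled vehicle 0%, zero RLU -100%.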
PMP22 txn prim: Cell-based coincidence reporter assay to measure PMP22 gene transcription in S16 Pmp22-F2sN cells - Primary screen. AID 1508649, 2021. S16 Pmp22-F2sN Schwann cells, FLuc/NLuc coincidence luminescence, 24 h. Potency, µM (highest dose often 57.5 µM), for the others: at the top dose activity change, negative = inhibition, usual class: inhibitors. actives 2% (n = 43,000); active = clear falling dose curves in both reporters; inconclusive = both reporters move, but less clearly or upward; inactive = either reporter flat; the % is the NLuc reporter signal; note: % is set by controls: 0 for no effect and ±100 for the full control effect
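S16(c9) Schwann cells with FLuc/NLuc coincidence reporter in the Pmp22 3' UTR; compounds pin-transferred, 24 h at 37C. Dual-luciferase read: FLuc first, then NLuc after Stop&Glo, each 10 min at room temperature.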
HTT-AS act: Primary qHTS for Identification of Small Molecule Activators of Huntingtin-Antisense Promoter Activity. Potency, µM (highest dose often 57.5 µM), without a hit: at the top dose activity change, positive = activation, hits mostly activators. actives 0.24% (n = 48,000). HEK293 HTT-AS promoter firefly luciferase reporter, 24 h; response scale: percent change from vehicle, -100% = no light. AID 1508624, 2021; note: nearly all actives have a fitted effect of over 55% in size
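HEK293 Fluc reporter, 2,500 cells/well, 24 h pre-culture; cpds up to 57.5 uM final, 24 h 37 degrees C; Dual-Glo, 10 min RT; normalized vehicle = 0%, zero RLU = -100%.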
pS6 MEF inh: Acumen qHTS Assay for Inhibitors of the mTORC1 Signaling Pathway in MEF (Tsc2-/-, p53-/-) Cells: Sytravon; Tsc2-/- p53-/- MEF, phospho-rpS6 immunofluorescence/PI, 24 h; Potency, µM (highest dose often 38.3 µM), without a hit: at the highest dose activity change, negative = inhibition, usual class: inhibitors; actives 0.78% (n = 44,000);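 note: plate controls were DMSO for no effect and rapamycin for full effect; nearly all actives have a fitted effect of over 50% in size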
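Plate MEFs (Tsc2-/-, p53-/-, empty vector) in DMEM/10% FBS; after 24 h add compound, incubate 24 h at 37 degree Celsius; fix in PFA/TX-100, block, stain phospho-rpS6 and 10 uM PI; scan at 488 nm; report % positive cells.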
OvCa metastasis: Primary qHTS assay for Inhibitors of ovarian cancer metastasis using an organotypic tumor microenvironment (TME) model | SKOV3ip1-GFP adhesion/invasion on 3D omental model, fluorescence | Potency, µM (top dose mostly 45.8 µM), for inactives: at the top dose activity change, negative = inhibition, usual class: inhibitors | actives 0.1% (n = 46,000);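 note: plate controls were DMSO wells for no effect and tomatine positive control wells for full effect; nearly all actives have a fitted effect of over 65% in size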
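qHTS, 4-pt dose (0.36-46 umol/L); SKOV3ip1-GFP, 1,200 cells/well, no FBS; primary omental fibroblast/mesothelial co-culture 48 h pre-grown; 2 h RT + 16 h 37 C; PBS wash, 4% PFA; GFP count 488/509 nm.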
S16 F2sN tox: Cell viability qHTS assay in S16 Pmp22-F2sN cells | Potency, µM (series often up to 57.5 µM), inactives show at the highest dose activity change, negative = cytotoxicity, most hits filed as cytotoxic | actives 0.48% (n = 43,000) | S16 Pmp22-F2sN Schwann cells viability, CellTiter-Glo, 24 h; note: % is set by controls: 0 for no effect and ±100 for the full control effect; nearly all actives have a fitted effect of over 65% in size
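Used to flag compounds lowering reporter output through toxicity, this quantitative HTS measures ATP-based CellTiter-Glo luminescence in S16 Pmp22-F2sN Schwann cells after 24 h compound exposure at 37C.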
* = called active by the depositor; i = inactive; ? = inconclusive; / = no result given. Sampled rows, rich in hits. Any-hit rate of the full collection: about 3.6%. Unless noted, calls come from the whole dose curve; as a rule, active = well fitted curve in the direction sought with a large enough effect; inconclusive = small, poorly fitted or top-dose-only effect, or another doubt; inactive = no such curve, though single readings can be large; an effect the other way counts as inactive or inconclusive. Potency is the fitted concentration of half-maximal effect.

SMILES	HTT prom inh	PMP22 txn prim	HTT-AS act	pS6 MEF inh	OvCa metastasis	S16 F2sN tox
COc1ccc(-c2nc(CSCC(=O)N3CCN(c4ccccc4F)CC3)c(C)o2)cc1	28µM*	?	-66%	-8%	14%	?
CC(C)c1nn2c(=O)cc(COC(=O)c3cccs3)nc2s1	47%	-15%	4µM*	-15%	i	-18%
Cc1ccc(NC(=O)c2nnn(Cc3cccc(C(F)(F)F)c3)c2N)c(C)c1	-27%	6µM*	1%	?	i	?
CCCS(=O)(=O)c1c(S(=O)(=O)CCC)c2cc(C(C)(C)C)ccn2c1C(=O)c1ccccc1	25µM*	-8%	-84%	7%	3%	-14%
Cc1ccc(CNC(=O)c2nc(SCc3cccc(C)c3)ncc2Cl)cc1	?	-19%	-25%	2%	i	-18%
Oc1ccc(NCc2ccc(OCc3ccccc3Cl)cc2)cc1	0%	?	-3%	16µM*	i	?
CC(=O)NCC(=O)N1[C@H]2CC[C@H]1c1cc(Nc3ncc(C(F)(F)F)c(NC4CCC4)n3)ccc12	?	/	-39%	/	-15%	/
Cc1ccc(-n2ncc(C(=O)NCCCN3CCc4ccccc4C3)c2C2CCN(C(=O)OC(C)(C)C)CC2)c(C)c1	-14%	?	-22%	9.3µM*	-3%	?
C=C[C@@H]1CN2CCC1C[C@@H]2C(O)c1ccnc2ccc(OC)cc12 (some centres undefined)	-4%	/	-12%	/	-8%	/
Cc1cc(C(=O)N2CCN(c3cccc(Cl)c3)CC2)n(-c2ccccc2)n1	-17%	/	-28%	/	5%	/
CN1CCC(CNc2ccc3ncc(-c4cccc(OC(F)(F)F)c4)n3n2)CC1	?	/	-30%	/	-9%	/
COc1ccc(NC(=O)Nc2nnc(C)s2)cc1	31%	?	11µM*	0%	-1%	10%
CNC(=O)c1ccc(N2C(=S)N(c3cnc(C#N)c(C(F)(F)F)c3)C(=O)C23CCC3)cc1F	?	/	-9%	/	-6%	/
CCOC(=O)c1cccc(NS(=O)(=O)c2cc(-c3cnc(C4CC4)o3)ccc2C)c1	?	-73%	-13%	0%	i	20µM*
O=C(Nc1ccc(SC(F)F)cc1)c1cc(-c2ccc3c(c2)OCCO3)on1	10µM*	?	-64%	0%	1%	-10%
Cc1ccc(NC(=O)C2CCN(c3nc(-c4ccc(C(C)C)cc4)no3)CC2)c(Cl)c1	0.1µM*	-23%	-90%	0%	i	1%
COc1cc2nc(-c3cc(F)ccc3O)nc(N[C@@H]3CNC[C@@H]3C(C)(C)O)c2cc1OC	?	/	5%	/	?	/
COc1ccc(Oc2nc3c(C)cccn3c(=O)c2/C=C(\C#N)c2nc3ccccc3[nH]2)cc1	1%	7%	-9%	13µM*	3%	-3%
CCOc1ccc(-c2nc(CSCC(=O)NCc3ccc(C)cc3)c(C)o2)cc1	7.1µM*	0%	-77%	-7%	-8%	-11%
Cc1ccc(NS(=O)(=O)c2ccc3[nH]c4c(c3c2)CCCCCC4)cc1C	?	?	-33%	-14%	-26%	-9%
CNC(=O)c1c(-c2ccc(F)cc2)oc2cc(N(CCO)S(C)(=O)=O)c(C3CC3)cc12	-7%	/	-37%	/	-1%	/
Cc1ccc(C)c(CN2C(=O)c3ccccc3S(=O)c3ccc(C(=O)N(C)Cc4ccccc4)cc32)c1 (centres undefined)	?	?	-36%	-13%	i	4%
Cc1cc(C)cc(NC(=O)c2ccc3c(c2)nnn3C2CCCC2)c1	?	?	-25%	-23%	4%	11µM*
C=CCn1c(=O)c2cnc(Nc3ccc(N4CCN(C)CC4)cc3)nc2n1-c1cccc(C(C)(C)O)n1	?	/	-38%	/	5%	/
Cc1ccc(Cn2ccn(CC(=O)Nc3c(C)cc(C)cc3C)c(=O)c2=O)cc1	-22%	6%	-16%	-1%	-4%	0%
SMILES	HTT prom inh	PMP22 txn prim	HTT-AS act	pS6 MEF inh	OvCa metastasis	S16 F2sN tox
Cc1oc(-c2ccccc2F)nc1CS(=O)(=O)CC(=O)N1CCN(c2cccc(C(F)(F)F)c2)CC1	?	-31%	-55%	-1%	-2%	12%
Cc1cccc2nc(-c3ccccn3)c(Nc3ccc(F)cc3)n12	?	13µM*	-45%	-16%	?	?
CCc1c(C)sc2c1CCN(Cc1ccc(F)cc1)C2c1ccccc1 (centres undefined)	?	?	-26%	0%	-1%	8.9µM*
COc1ccc(-c2n[nH]c3c2C(c2ccc(O)cc2)N(c2ccc(Br)cc2)C3=O)cc1 (centres undefined)	?	?	-60%	15µM*	-9%	?
Cc1ccc(C(=O)NCC(c2ccc3c(c2)OCO3)N2CCN(c3ccc(F)cc3)CC2)cc1 (centres undefined)	22µM*	-11%	-40%	5%	6%	8%
CCC1CN(C(=O)NCc2ccc(F)cc2)c2cc(C)ccc2O1 (centres undefined)	-10%	-1%	-15%	21µM*	10%	8%
CC1(C)CC(=O)c2c(C(F)(F)F)nn(-c3ccc(C(N)=O)c(NC4CCC(O)CC4)c3)c2C1 (centres undefined)	?	/	-62%	/	-5%	/
C#C[C@]1(O)CC[C@H]2[C@H]3CCc4cc(OC)ccc4[C@H]3CC[C@@]21C	-8%	/	?	/	-13%	/
CCOc1ccc(-c2cc(CCCC(=O)NCCc3ccc(Cl)cc3)no2)cc1	1.8µM*	-14%	-73%	0%	4%	8%
O=C(O)CCCCCC(=O)NN=C1CCCC1	0%	/	-9%	/	-8%	/
Cc1c(-c2cccc3c(CCCOc4cccc5ccccc45)c(C(=O)O)n(Cc4cccnc4)c23)c(COc2ccc(N3CCN([S+](=O)([O-])N(C)C)CC3)cc2)nn1C	?	/	-22%	/	0%	/
CCc1nnc(SCc2ccc(F)cc2Cl)c2cc3sccc3n12	8%	-13%	-2%	4%	3%	19%
CC(=O)Nc1ccc2nc(SCc3ccccc3)sc2c1	30%	-26%	?	-1%	-25%	-8%
